Compounds with a hit are over-represented: about 3.2% of the library has one in this group of screens.
PAX8 reporter = inhibitors of PAX8-driven TPO luciferase reporter, primary screen, RMG-I cells, single concentration. SteadyGlo, 24 h. inhibition, % at 12.6 µM. 360,000 compounds, 1.2% hits;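 active = mean replicate inhibition at least 60% with every replicate also reaching 60%; inconclusive = only one of the two criteria is met; inactive = mean below 60% and not all replicates reaching 60%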;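 also: luciferase light reporting Pax8 driven TPO promoter activity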
LGR2 inh = inhibitors of bursicon-induced LGR2 CRE-luciferase signal, primary screen, cell-based, HEK293, CRE-luciferase reporter, bursicon stimulation. Drosophila bursicon receptor LGR2 (rickets). AID 720647, 2013. inhibition, % at 9.99 µM. bursicon-stimulated, 4 h. 380,000 compounds, 0.35% hits;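 active = drop in luminescence signal, shown as inhibition above about 50% in the replicate tests, limit read from the data, passing the limit was not always enough; inconclusive = probably only some replicates passing the limit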;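 also: agonist challenge used bursicon conditioned medium at about half maximal strength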
EWS-Fli block = EWS/Fli-driven NR0B1 reporter inhibitors, primary screen, A673 cells, NR0B1 luciferase, luminescence, MLPCN library. viability-normalised. inhibition, % at 12.6 µM. 350,000 compounds, 0.67% hits. AID 651661, 2012;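 active = mean inhibition of at least 50% after viability correction, with every replicate also passing that limit; inconclusive = mean reaches 50% but only one of two replicates passes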;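 also: firefly luciferase signal divided by Alamar Blue viability fluorescence both relative to DMSO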
TROY NFkB inh = inhibitors of TROY-driven NF-kB signaling, primary screen, Q293 LMP1-TROYcd cells, NF-kB luciferase, uHTS; Q293 LMP1-TROYcd NF-kB luciferase reporter, 4 h; inhibition, % at 10 µM; 360,000 compounds, 0.98% hits; AID 1347056, 2019;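 active = compounds whose plate-normalised and pattern-corrected inhibition of the luciferase reporter signal at the single screening dose is 50% or more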
LMP1 NFkB inh = EBV LMP1-driven NF-kappaB luciferase reporter inhibitors, primary screen, cell-based, luminescence, single point. 350,000 compounds, 0.69% hits. inhibition, % at 12.5 µM. LMP1-induced NF-kappaB luciferase reporter cells. AID 504558, 2011; in the data active = inhibition above about 41%; inconclusive = no clear call, values can overlap the other calls
TWEAK Fn14 block = inhibitors of TWEAK-Fn14 signaling, primary screen, luciferase reporter cells, uHTS; TWEAK-stimulated Fn14 reporter cells, luciferase luminescence, 8 h; inhibition, % at 10 µM; 360,000 compounds, 2% hits; AID 1159606, 2016; in the data active = inhibition above about 50%
Numbers stand for hits; – = inactive; ? = inconclusive; · = not tested or not shown.

SMILES	PAX8 reporter	LGR2 inh	EWS-Fli block	TROY NFkB inh	LMP1 NFkB inh	TWEAK Fn14 block
O=C(CSc1nnc(SCc2ccccc2Cl)s1)N/N=C/c1c[nH]c2ccccc12	–	–	·	–	–	64.2
O=C(Nc1ccc2oc(-c3ccccc3)nc2c1)C1CCCO1 (stereo not given)	–	–	–	–	–	–
C[C@@H]1CN([C@H](C)CO)C(=O)c2cc(NC(=O)Nc3ccc(F)cc3)ccc2O[C@@H](C)CCCCO[C@H]1CN(C)Cc1ccc(C(F)(F)F)cc1	107	–	70	·	·	·
C[C@@H]1CCCCO[C@H](CN(C)Cc2ccc(C(F)(F)F)cc2)[C@H](C)CN([C@H](C)CO)C(=O)c2cc(NC(=O)Cc3ccccc3)ccc2O1	82.8	–	–	·	·	·
Cc1ccc(-c2nc(C(Cl)Cl)c3ccccc3n2)cc1	–	–	59	–	–	–
CO[C@H]1CN(C)C(=O)c2cc(NC(C)=O)ccc2OC[C@@H](C)N(C(=O)c2cccnc2)C[C@@H]1C	–	–	–	·	·	·
COc1ccc(NC(=O)N(C)C[C@H]2OCCCC[C@@H](C)Oc3ccc(NS(=O)(=O)c4ccc(OC)cc4)cc3C(=O)N([C@@H](C)CO)C[C@@H]2C)cc1	–	–	–	·	·	·
CC(C)(C)n1ncc2c(=O)n(CC(=O)N3CCc4ccccc43)cnc21	·	·	·	60	–	59
Cc1ccc(-c2nnc(Nc3ccccc3)o2)cc1	·	90	63	66	–	94
O=C(N[C@H]1CC[C@@H](CC(=O)N2CCOCC2)O[C@H]1CO)c1ccc2c(c1)OCO2	–	–	–	·	·	·
CCc1ccc(C(=O)NC(=S)Nc2ccc(N3CCOCC3)cc2)cc1	–	–	–	53	–	–
COc1cccc(S(=O)(=O)N[C@@H]2CC[C@H](CCn3cc(-c4ccc(F)cc4)nn3)O[C@H]2CO)c1	–	–	–	·	·	·
Cc1noc(C)c1NC(=O)N(C)C[C@H]1Oc2c(NC(=O)C3CC3)cccc2C(=O)N([C@@H](C)CO)C[C@H]1C	·	–	–	·	·	·
CNc1cncc(-c2cc(C)c(O)c(C)c2)n1	–	–	52.3	–	·	–
CC(C)c1ccc(S(=O)(=O)c2cc3cc(Br)ccc3oc2=O)cc1	–	–	·	–	–	54
C[C@@H]1CCCCO[C@H](CN(C)C(=O)Nc2ccc(C(F)(F)F)cc2)[C@@H](C)CN([C@H](C)CO)C(=O)c2cc(NC(=O)CCC(F)(F)F)ccc2O1	–	–	–	·	·	·
Cc1ncoc1C(=O)Nc1ccc2c(c1)OCCO2	·	·	·	–	–	73
CCOC(=O)C1CCN(c2ncnc3c2cnn3-c2ccc(Cl)cc2)CC1	·	–	·	–	–	52
C[C@@H]1CN([C@@H](C)CO)C(=O)Cc2cc(NC(=O)CCN3CCOCC3)ccc2O[C@@H]1CN(C)C	–	–	–	·	·	·
CCCN(C)C[C@@H]1OCc2cnnn2CCCC(=O)N([C@@H](C)CO)C[C@@H]1C	–	–	–	·	·	·
CC1=NNC(=O)C1CC(=O)N/N=C/c1cccs1 (stereo not given)	–	–	–	54	–	–
Cc1ccc(S(=O)(=O)c2cc3cc(Br)ccc3oc2=O)cc1	·	–	·	–	–	80
NC(=O)[C@@H]1CC2(CC(c3cccc(NC(=O)CC(c4ccccc4)c4ccccc4)c3)=NO2)CN1C(=O)COc1ccc(Cl)cc1 (stereo not given in full)	76.9	–	–	–	–	–
c1csc(CNc2ncnc3ccc(-c4ccc5c(c4)OCO5)cc23)c1	–	·	–	–	–	–
C[C@@H]1CN([C@H](C)CO)C(=O)c2cccc(NS(=O)(=O)c3cccs3)c2O[C@H]1CN(C)C	–	–	–	·	·	·
SMILES	PAX8 reporter	LGR2 inh	EWS-Fli block	TROY NFkB inh	LMP1 NFkB inh	TWEAK Fn14 block
C[C@@H]1CN([C@H](C)CO)C(=O)c2cc(NS(=O)(=O)c3ccc(Cl)cc3)ccc2O[C@@H](C)CCCCO[C@H]1CN(C)S(=O)(=O)c1ccc(Cl)cc1	95	–	–	·	·	·
C=C1C(=O)[C@]23C[C@H]1CC[C@H]2[C@]1(C)[C@@H](OC(C)=O)CC[C@@](C)(C(=O)OC)[C@H]1C[C@@H]3OC(C)=O	117	–	61	–	·	85
O=C(Cn1ncc(Cl)c(Cl)c1=O)Nc1ccc2c(c1)OCO2	89.4	–	–	–	–	74.7
C[C@H]1CN([C@@H](C)CO)S(=O)(=O)c2ccc(-c3ccc(F)cc3)cc2O[C@@H]1CN(C)C(=O)C1CCC1	·	–	–	·	·	·
Cc1ccc(S(=O)(=O)N(C)C[C@H]2OCCCC[C@@H](C)Oc3ccc(NS(=O)(=O)c4ccc(F)cc4)cc3C(=O)N([C@H](C)CO)C[C@H]2C)cc1	–	–	–	·	·	·
CC1=C(C(=O)Nc2ccccc2F)C(c2ccsc2)C2=C(CC(C)(C)CC2=O)N1 (stereo not given)	–	–	–	–	–	–
CCCCCCCCSc1nnc(/N=C/N(C)C)s1	–	–	–	–	–	–
CC/C(=N/NC(=O)c1ccc2c(c1)OCO2)c1ccccc1O	–	–	–	–	–	–
Cc1noc(C)c1NC(=O)Nc1ccc2c(c1)CC(=O)N([C@H](C)CO)C[C@@H](C)[C@@H](CN(C)C(=O)Nc1ccccc1)O2	–	–	–	·	·	·
COc1ccccc1CNC(=O)c1oc2ccc(S(=O)(=O)N3CCOCC3)cc2c1C	–	–	–	–	–	52.1
CCCC#Cc1ccc([C@@H]2[C@@H](C#N)N(C(=O)C3CCCCC3)[C@@H]2CO)cc1	–	–	–	·	·	·
COc1cc(SC)ccc1C(=O)Nc1cccc(C)n1	–	–	–	–	–	–
CNC[C@@H]1Oc2c(NC(=O)C3CCOCC3)cccc2C(=O)N([C@@H](C)CO)C[C@@H]1C	–	–	–	·	·	·
Cc1ccc([C@H]2C(C(=O)O)=CC[C@@H](c3cccc(Cl)c3)N2S(=O)(=O)c2ccc(C)cc2)cc1	–	–	–	–	–	–
CS(=O)(=O)N1CCN(c2ccc([N+](=O)[O-])c(NCc3ccccc3)c2)CC1	·	·	·	·	–	75
O=C(Nc1cccc2ccccc12)c1ccc([N+](=O)[O-])o1	69	–	–	–	–	–
N#Cc1c(Oc2ccc3ccccc3c2)sc(C(=O)c2ccccc2)c1N	·	·	·	–	58	–
C[C@H](CO)N1C[C@H](C)[C@@H](CN(C)Cc2ccc(C(F)(F)F)cc2)Oc2ccc(NS(=O)(=O)c3ccc(F)cc3)cc2C1=O	–	–	–	·	·	·

Screens: PubChem, several laboratories
